# Several values for one entry are separate records, joined by “and”; a condition that tells them apart may be missing. Equal values may be shown once. Inconclusive results are not listed. A call without a number means that no potency is given here. Some structures have more than one record in an assay (separate samples or runs), and their calls can disagree. Activity calls are given as the source filed them. Unless noted, the call rests on the fitted dose curve; in most records, active means well fitted inhibition curve with a large enough effect; inconclusive means small, poorly fitted or top-dose-only effect; inactive means flat fitted curve, though single readings scatter.
# Tests used:
# [1] = qHTS profiling for inhibitors of Plasmodium falciparum proliferation (AID 504749); on all read-outs here: nearly all actives have a fitted effect of over 60% in size; details: P. falciparum in erythrocytes, SYBR Green DNA, 72 h; for activity, negative = inhibition: at 28.7 µM (top of the series)
# Outline: (§1)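 Three-day growth assay of blood-stage parasites in erythrocytes (0.3% parasitemia, 2.5% hematocrit) at 37 C, 5% CO2, quantified by SYBR Green DNA staining after overnight detergent lysis.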
# [2] = tested on: 3D7; test: as above; details: P. falciparum in erythrocytes, SYBR Green DNA, 72 h; series mostly up to 28.7 µM
# Outline: as §1
# [3] = tested on: 7G8; test: as above; details: P. falciparum in erythrocytes, SYBR Green DNA, 72 h; series mostly up to 28.7 µM
# Outline: as §1
# [4] = tested on: AA1029; test: as above; details: P. falciparum in erythrocytes, SYBR Green DNA, 72 h; series mostly up to 28.7 µM
# Outline: as §1
# [5] = tested on: AS120; test: as above; details: P. falciparum in erythrocytes, SYBR Green DNA, 72 h; series mostly up to 28.7 µM
# Outline: as §1
# [6] = tested on: ATS189; test: as above; details: P. falciparum in erythrocytes, SYBR Green DNA, 72 h; series mostly up to 28.7 µM
# Outline: as §1
# [7] = tested on: ATS95; test: as above; details: P. falciparum in erythrocytes, SYBR Green DNA, 72 h; series mostly up to 28.7 µM
# Outline: as §1
# [8] = tested on: C2A; test: as above; details: P. falciparum in erythrocytes, SYBR Green DNA, 72 h; series mostly up to 28.7 µM
# Outline: as §1
# [9] = tested on: CP185; test: as above; details: P. falciparum in erythrocytes, SYBR Green DNA, 72 h; series mostly up to 28.7 µM
# Outline: as §1
# [10] = tested on: CP191; test: as above; details: P. falciparum in erythrocytes, SYBR Green DNA, 72 h; series mostly up to 28.7 µM
# Outline: as §1
# [11] = tested on: CP192; test: as above; details: P. falciparum in erythrocytes, SYBR Green DNA, 72 h; series mostly up to 28.7 µM
# Outline: as §1
# [12] = tested on: CP194; test: as above; details: P. falciparum in erythrocytes, SYBR Green DNA, 72 h; series mostly up to 28.7 µM
# Outline: as §1
# [13] = tested on: CP201; test: as above; details: P. falciparum in erythrocytes, SYBR Green DNA, 72 h; series mostly up to 28.7 µM
# Outline: as §1
# [14] = tested on: CP203; test: as above; details: P. falciparum in erythrocytes, SYBR Green DNA, 72 h; series mostly up to 28.7 µM
# Outline: as §1
# [15] = tested on: CP211; test: as above; details: P. falciparum in erythrocytes, SYBR Green DNA, 72 h; series mostly up to 28.7 µM
# Outline: as §1
# [16] = qHTS drug screen for cell cycle checkpoint inhibitors in PARPi-resistant BRCA-mutant ovarian cancer cell lines. (AID 1963452; calls by dose curve); details: PEO1/OlaR viability, CellTiter-Glo luminescence, 96 h; for Z-AUC: stronger effect = lower value
# Outline: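 PEO1, PEO4 and PEO1/OlaR ovarian cancer cells, 600 per well, exposed 96 h at 37C to a dilution series. Viability read by CellTiter-Glo luminescence, normalized to DMSO and empty wells; activity summarized as Z-AUC.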
# [17] = measured here: PEO1 parental Z-AUC
# Potency means the concentration at half of the fitted maximal effect.
smiles,measurement,setting,value
COc1ccc2c(c1OC)C(=O)OC2C1c2cc3c(cc2CCN1C)OCO3 (stereo not drawn),"activity, negative = inhibition",[1]; parasite line A,9.94% (inactive)
same,"activity, negative = inhibition",[1]; parasite line B,3.46% (inactive)
same,Potency,[2],inactive
same,Potency,[3],inactive
same,Potency,[4],inactive
same,Potency,[5],inactive
same,Potency,[6],inactive
same,Potency,[7],inactive
same,Potency,[8],inactive
same,Potency,[9],inactive
same,Potency,[10],inactive
O=[N+]([O-])c1ccccc1,"activity, negative = inhibition",[1]; parasite line A,-4.98% (inactive)
same,"activity, negative = inhibition",[1]; parasite line B,4.83% (inactive)
same,Potency,[2],inactive
same,Potency,[3],inactive
same,Potency,[4],inactive
same,Potency,[5],inactive
same,Potency,[6],inactive
same,Potency,[7],inactive
same,Potency,[8],inactive
same,Potency,[9],inactive
same,Potency,[10],inactive
same,Potency,[11],inactive
same,Potency,[12],inactive
same,Potency,[13],inactive
same,Potency,[14],inactive
same,Potency,[15],inactive
C/C(=C\c1csc(C)n1)[C@@H]1C[C@@H]2O[C@]2(C)CCC[C@H](C)[C@H](O)[C@@H](C)C(=O)C(C)(C)[C@@H](O)CC(=O)O1,Potency,[16],7.8 nM (active)
same,Z-AUC,[16]; [17],-2.7
same,Z-AUC,[16]; measured here: PEO4 Z-AUC,-2.48
same,Potency,[1]; parasite line A,2 nM (active)
same,Potency,[1]; parasite line B,3.5 nM (active)
same,Potency,[2],3.2 nM (active)
same,Potency,[4],4.5 nM (active)
same,Potency,[5],2.5 nM (active)
same,Potency,[6],7.1 nM (active)
same,Potency,[7],3.5 nM (active)
same,Potency,[8],4.5 nM (active)
same,Potency,[9],2 nM (active)
same,Potency,[10],2.8 nM (active)
same,Potency,[11],3 nM (active)
same,Potency,[12],3.8 nM (active)
same,Potency,[14],2.4 nM (active)
same,Potency,[15],3 nM (active)
C=CCC1(C(C)CCC)C(=O)N=C(S)NC1=O (stereo not drawn),"activity, negative = inhibition",[1]; parasite line A,-5.63% (inactive)
same,"activity, negative = inhibition",[1]; parasite line B,-5% (inactive)
same,Potency,[2],inactive
same,Potency,[3],inactive
same,Potency,[4],inactive
same,Potency,[5],inactive
same,Potency,[6],inactive
same,Potency,[7],inactive
same,Potency,[8],inactive
same,Potency,[9],inactive
same,Potency,[10],inactive
COCC(C)N(C(=O)CCl)c1c(C)csc1C (stereo not drawn),"activity, negative = inhibition",[1]; parasite line A,7.86% (inactive)
same,"activity, negative = inhibition",[1]; parasite line B,-2.46% (inactive)
same,Potency,[2],inactive
same,Potency,[3],inactive
same,Potency,[4],inactive
same,Potency,[5],inactive
same,Potency,[6],inactive
same,Potency,[7],inactive
same,Potency,[8],inactive
same,Potency,[9],inactive
same,Potency,[10],inactive
same,Potency,[11],inactive
same,Potency,[12],inactive
same,Potency,[13],inactive
same,Potency,[14],inactive
same,Potency,[15],inactive
COc1ccc(OC)c(C(O)C(C)N)c1 (stereo not drawn),"activity, negative = inhibition",[1]; parasite line A,12.5% (inactive)
same,"activity, negative = inhibition",[1]; parasite line B,-2.03% (inactive)
same,Potency,[2],inactive
same,Potency,[3],inactive
same,Potency,[4],inactive
same,Potency,[5],inactive
same,Potency,[6],inactive
same,Potency,[7],inactive
same,Potency,[8],inactive
same,Potency,[9],inactive
same,Potency,[10],inactive
same,Potency,[11],inactive
same,Potency,[12],inactive
same,Potency,[13],inactive
same,Potency,[14],inactive
same,Potency,[15],inactive
CC(=O)c1c(O)c(C)c(O)c(Cc2c(O)c3c(c(C(=O)/C=C/c4ccccc4)c2O)OC(C)(C)C=C3)c1O,Z-AUC,[16],1.03 (inactive)
same,Z-AUC,[16]; [17],0.667
same,Z-AUC,[16]; measured here: PEO4 Z-AUC,0.636
CC(C)(C)c1cc(O)ccc1O,"activity, negative = inhibition",[1]; parasite line A,-22.4% (inactive)
same,Potency,[1]; parasite line A,7940 nM (active)
same,Potency,[1]; parasite line B,8910 nM (active)
same,Potency,[2],2240 nM (active)
same,Potency,[3],3.16 µM (active) and 2.82 µM (active)
same,Potency,[4],8.91 µM (active) and inactive
same,Potency,[5],8910 nM (active)
same,Potency,[6],10000 nM (active)
same,Potency,[7],7940 nM (active)
same,Potency,[8],4470 nM (active)
same,Potency,[9],11.2 µM (active) and inactive
same,Potency,[10],11200 nM (active)
same,Potency,[11],inactive
same,Potency,[12],16.9 µM (active) and inactive
same,Potency,[13],inactive
same,Potency,[14],15100 nM (active)
same,Potency,[15],12 µM (active) and inactive
C[C@]12CCC(=O)C[C@@H]1CC[C@@H]1[C@@H]2CC[C@]2(C)[C@@H](O)CC[C@@H]12,"activity, negative = inhibition",[1]; parasite line A,-12.4% (inactive)
same,"activity, negative = inhibition",[1]; parasite line B,4.65% (inactive)
same,Potency,[2],inactive
same,Potency,[3],inactive
same,Potency,[4],inactive
same,Potency,[5],inactive
same,Potency,[6],inactive
same,Potency,[7],inactive
same,Potency,[8],inactive
same,Potency,[9],inactive
same,Potency,[10],inactive
same,Potency,[11],inactive
same,Potency,[12],inactive
same,Potency,[13],inactive
same,Potency,[14],inactive
same,Potency,[15],inactive

# — PubChem BioAssay (NCATS)
